Structures are written as SMILES. Results filed as inconclusive are left out. Where a call stands in place of a potency, no number is given. Activity calls are given as the source filed them. The call rests on the fitted dose curve; in most records, active means well fitted inhibition curve with a large enough effect; inconclusive means small, poorly fitted or top-dose-only effect; inactive means flat fitted curve, though single readings scatter.
Potency means the concentration at half of the fitted maximal effect.

A short description of this assay: P-glycoprotein substrates identified in KB-8-5-11 adenocarcinoma cell line, qHTS therapeutic library screen (AID 1346987). Further: nearly all actives have a fitted effect of over 65% in size. Conditions: KB-8-5-11 (P-gp overexpressing) viability, CellTiter-Glo, 72 h; series mostly up to 44.5 µM. The method, boiled down:
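P-gp-mediated resistance screen: KB-8-5-11 cells treated 72 h with compounds in dose-response. CellTiter-Glo viability.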
In general terms: Quantitative high-throughput screening tests each substance at several concentrations.
`CCOC(=O)N1c2ccc(C(F)(F)F)cc2C(N(Cc2cc(C(F)(F)F)cc(C(F)(F)F)c2)C(=O)OC)CC1CC` (stereo not drawn): the Potency entry is “inactive”.
As to `COC(C)(C)CCn1nc(Nc2c(C)cccc2C)c2cnc(Nc3ccc(OCCN4CCCC4)c(F)c3)nc21`, the Potency was 20.6 µM (active).
`C=C1CO[C@@]2(O[C@H]3CC4C5CC=C6C[C@@H](O)C[C@@H](O[C@@H]7OC[C@H](O)[C@H](O[C@@H]8OC[C@@H](O)[C@H](O)[C@H]8O)[C@H]7O[C@@H]7O[C@@H](C)[C@H](OC(C)=O)[C@@H](OC(C)=O)[C@H]7OC(C)=O)[C@]6(C)C5CC[C@]4(C)[C@@H]3[C@@H]2C)[C@@H](O)[C@H]1OC1OC(C)C(O)C(O)C1O` (stereo partly drawn): the outcome was “inactive [at 9.29 µM]”.
For `C=C1C(=O)O[C@@H]2[C@H]3C(C)=CC(=O)C3=C(C)CC[C@@H]12`, the Potency was 14.6 µM (active).
As to `COc1ccc(C2Oc3c(OC)cc(CCCO)cc3C2COC2OC(CO)C(O)C(O)C2O)cc1OC` (stereo not drawn), the Potency entry is “inactive”.
As to `NC(N)=NC(=O)c1cnn(-c2cccc3ncccc23)c1C1CC1`, the Potency entry was “inactive”.
As to `O=C(O)C1=CO[C@@H](O[C@@H]2O[C@H](CO)[C@@H](O)[C@H](O)[C@H]2O)[C@@H]2C(CO)=CC[C@H]12`, the Potency entry is “inactive”.
On the same count and under the same terms, as for `CC[C@@H](Nc1c(Nc2cccc(C(=O)N(C)C)c2O)c(=O)c1=O)c1cc(C(C)C)co1`, the entry is “inactive”.

Source of the values: PubChem BioAssay (NCATS).
